Source: PubChem (National Center for Advancing Translational Sciences (NCATS))
12-LOX inh: blocks human arachidonate 12S-lipoxygenase; P18054; Potency, µM (top dose mostly 108 µM), hits mostly inhibitors; actives 1.1% (n = 580,000); purified 12hLO, xylenol orange hydroperoxide absorbance; AID 1671190
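Hydroperoxide product was detected by ferrous iron/xylenol orange as the 573 to 405 nm absorbance ratio. Arachidonic acid at 40 uM (final) was turned over for 30 min at room temperature by 150 nM human 12hLO, pH 7.0 Hepes buffer, after 15 min compound preincubation.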
Glioma ERSR ind: inducers of ER stress response in human glioma cells; U87-MG GRP78 promoter luciferase reporter, 16 h; Potency, µM, hits mostly activators; actives 0.02% (n = 420,000); AID 602332; also: series mostly up to about 76 µM; nearly all actives have a fitted effect of over 35% in size
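Stably transfected U87-MG glioma cells carrying a GRP78-based luciferase sensor; 16 h compound incubation. Luminescence end-point read 10 min after Bright-Glo addition at room temperature.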
Sfp inh: inhibitors of Bacillus subtilis Sfp phosphopantetheinyl transferase; Potency, µM, most hits filed as inhibitors; actives 3.5% (n = 310,000); Biochemical Sfp PPTase activity, qHTS;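 also: the enzyme is Sfp with the accession as filed and its product quenches rhodamine fluorescence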
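Step 1, compound plus 15 nM Sfp-PPTase, 15 min, room temperature. Step 2, add rhodamine-CoA (5 uM) and BHQ-2-YbbR (12.5 uM). Step 3, read 525/598 nm fluorescence at 0 and 30 min.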
VDR inh: blocks the human vitamin D receptor; P11473; VDR-SRC2-3 peptide fluorescence polarization, 2 h; Potency, µM, most hits filed as inhibitors; actives 0.93% (n = 400,000)
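After 23 nl compound addition and a short centrifugation, plates sat for 2 hours at ambient temperature; polarization of fluorescence then indicated loss of VDR binding to peptide SRC2-3.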
G9a block: blocks human histone lysine methyltransferase G9a; G9a H3K9 monomethylation, AlphaScreen, 2 h; actives 8.8% (n = 350,000); Q96KQ7; AID 504332; Potency, µM (highest dose often 102 µM), most hits filed as inhibitors; also: nearly all actives have a fitted effect of over 75% in size
Target sequence (Q96KQ7 913-1193 limits assumed): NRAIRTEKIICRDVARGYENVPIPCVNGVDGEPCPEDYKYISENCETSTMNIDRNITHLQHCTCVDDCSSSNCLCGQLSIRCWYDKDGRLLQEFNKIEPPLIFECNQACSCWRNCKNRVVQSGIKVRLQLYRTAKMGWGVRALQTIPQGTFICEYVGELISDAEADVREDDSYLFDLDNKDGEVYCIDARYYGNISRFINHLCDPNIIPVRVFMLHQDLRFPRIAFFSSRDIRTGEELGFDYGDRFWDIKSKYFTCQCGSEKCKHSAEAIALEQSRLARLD
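Enzyme 20 nM + cpd, 15 min RT; add b-H3K9 pep 500 nM / SAM 20 uM; 2 h RT; anti-H3K9me1 Ab 0.5 ug/mL + SA donor / anti-rabbit acceptor beads 20 ug/mL each, 10 min; AlphaScreen read.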
Hits are given with their value; . = inactive; ? = inconclusive; / = no result shown; ! = not confirmed by another sample; [ ] = dose if it differs, or a comment. The full list was thinned out, with hits kept by preference. Calls follow the shape of the dose curve; as a rule, active = well fitted curve in the direction sought with a large enough effect; inconclusive = small, poorly fitted or top-dose-only effect, or another doubt; inactive = no such curve, though single readings can be large; an effect the other way counts as inactive or inconclusive.

SMILES | 12-LOX inh | Glioma ERSR ind | Sfp inh | VDR inh | G9a block
CC1CCCC(NC(=O)CNCc2ccccc2F)C1C (centres undefined) | . | . | . | . | 10µM
CC(C)C(=O)Nc1cccc(NC(=S)NC(=O)c2ccc(Cl)cc2)c1 | . | . | . | . | .
CCc1ccc(CNC(=O)CCCN2C(=O)c3cccnc3Oc3ccc(Cl)cc32)cc1 | ? | . | / | . | .
O=C(COc1ccc(-c2ccccc2)cc1)NCCc1c[nH]c2ccccc12 | . | / | / | / | /
CCC(=O)N1CCc2cc(S(=O)(=O)NCCC(=O)Nc3ccc(N(CC)CC)cc3C)ccc21 | . | . | / | . | 10µM
Cc1cc(=O)oc2cc(OCC(=O)NCC3(N4CCCCC4)CCCCC3)ccc12 | . | / | / | / | /
CCOC(=O)C1=C(C)Nc2nc(SCc3ccccc3)nn2C1c1ccc(C)cc1 (centres undefined) | . | / | / | / | /
CCCS(=O)(=O)N1CCCC1C(=O)NC1CCCCC1 (centres undefined) | . | / | / | / | /
O=C(C1=C(O)C(=O)N(CCCN2CCOCC2)C1c1ccccn1)c1cccs1 (centres undefined) | / | / | ? | / | .
CCn1c(=O)n(CC(=O)NCC(=O)Nc2cccc(C)c2C)c2ccccc21 | . | / | / | / | /
COc1ccc(-c2cc(=O)n(-c3ccc([N+](=O)[O-])cc3)[nH]2)cc1 | ? | . | . | ? | 10µM
CCCCn1c(CCC(=O)NCc2ccc(OC)cc2)nc2c1c(=O)[nH]c(=O)n2CCCC | . | / | / | / | /
CC(/C=N/NC(=O)Cc1cccn1C)=C\c1ccco1 | . | . | 40µM | . | 11µM
CCCCC1=CC2=C(c3ccco3)C(=O)C(C)(OC(=O)c3ccc(OC)cc3)C(=O)C2=CN1Cc1ccccc1 (centres undefined) | . | . | 45µM! | ? | .
COCCn1c(SCc2ccccc2)nc2c1c(=O)[nH]c(=O)n2C | ? | . | . | . | .[2.33 µM]
Cc1ccc(-c2nc(CC(=O)NC3CCCC(C(F)(F)F)C3)cs2)cc1 (centres undefined) | . | / | / | / | /
CC(C)NC(=O)c1cc(=O)[nH]c2ccc(S(=O)(=O)Nc3ccc(F)cc3)cc12 | . | / | / | / | /
COC(=O)CC1=NN(c2ccccc2)C(=O)/C1=C\c1ccc(OC)cc1 | ? | . | . | . | 20µM
N#CCSc1n[nH]c2nc3c(c(=O)n12)C1(CCCC1)Cc1ccccc1-3 | . | . | 89µM | . | ?
COc1cc(NC(=S)Nc2ncccc2C)cc(OC)c1OC | 15.8µM | . | 50.1µM | . | 10µM
CC(SCc1nc2sc3c(c2c(=O)[nH]1)CCCC3)C(=O)Nc1ccccn1 (centres undefined) | ? | . | / | . | 50µM
Cc1cccnc1CCNC(=O)CC1C(=O)NCCN1CC1CCCCC1 (centres undefined) | . | . | . | . | 40µM
COC(=O)c1ccccc1NC(=S)NC(=O)c1ccc(C)cc1 | 35µM | . | . | ? | ?
Cc1cc2nc3n(c(=O)c2n1CC(=O)Nc1ccc(Cl)cc1F)CCCC3 | 22µM | / | / | / | /
O=C1[C@H]2CCC=C[C@H]2[C@H](c2cccc(Br)c2)N1Cc1ccccc1 | / | . | 112µM | ? | .
SMILES | 12-LOX inh | Glioma ERSR ind | Sfp inh | VDR inh | G9a block
Cn1c(=O)[nH]c(=O)c2c1nc(SCCO)n2Cc1ccccc1Cl | ? | . | . | . | 45µM
COc1ccc(C2NC(=O)c3sc(=S)n(-c4ccccc4)c3N2)cc1 (centres undefined) | ? | . | 50µM | 79µM | .[12.7 µM]
Cc1ccccc1OCC(O)Cn1c(Br)nc2c1c(=O)[nH]c(=O)n2C (centres undefined) | . | . | . | . | .
COc1ccccc1CNC(=O)Cn1ccc2cccc(OC)c21 | . | / | / | / | /
CCCn1nc(C)cc1CN(C)c1ccc(NC(=O)c2ccccc2C)cc1C(=O)O | 10µM | / | / | / | /
COc1ccc(N2CCN(C(=O)CSc3c4c(nc5ccc(Cl)cc35)CCCC4)CC2)cc1 | . | . | / | . | 11.2µM
CN1C2CCC1/C(=C\c1ccc(F)cc1)C(=O)/C2=C/c1ccc(F)cc1 | . | . | . | ? | .
CC(C)OC(=O)c1nn2c(C(F)(F)F)cc(-c3ccco3)nc2c1Cl | . | . | . | . | ?
COCCCn1c(CCC(=O)O)ccc1-c1cccs1 | . | . | ? | . | ?
CC(Sc1nc(C(F)(F)F)nc2ccccc12)C(=O)NC(C)(C)C (centres undefined) | . | / | / | / | /
COc1ccc(C)cc1NC(=O)Cn1c(C(=O)c2cccc(F)c2)nc2ccccc21 | . | / | / | / | /
CCc1ccc2oc(-c3cccc(NC(=O)c4cc(OC)c(OC)c(OC)c4)c3)nc2c1 | . | / | / | / | /
CCOC(=O)C1=C2NC(=O)c3ccccc3N2C(=O)C1 | . | . | . | . | 7.9µM
O=C1/C(=C/C=C/c2ccco2)SC(=S)N1c1ccc(O)cc1 | . | . | 20µM | . | 12.6µM
COc1ccc(S(=O)(=O)Nc2nc3ccccc3nc2Nc2cccc(C(=O)O)c2)cc1 | . | . | . | . | 45µM
CCn1c(SCC(=O)N(C)c2c(N)n(Cc3ccccc3)c(=O)[nH]c2=O)nc2ccccc21 | . | . | 28.2µM | . | /
CC(=O)c1c(C)[nH]c(C(=O)CSc2nnc(-c3cccs3)n2Cc2ccccc2)c1C | . | . | . | ? | .[12.7 µM]
